According to the supplement of paper PMC8975748:
Where a name gives a salt, the structure may show the parent alone.

What follows are compounds tested on Saccharomyces cerevisiae BY4741 SeMeCo community (assay: z-score of subpopulation abundance vs DMSO median, subpopulation auxotrophic for H; higher = larger share of this subpopulation than in DMSO controls). Conditions: 10 µM; 24 h; SM minimal medium; subpopulation (auxotrophy): H.
Experimental: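 Fluorescent four-plasmid SeMeCo (self-establishing metabolically cooperating S. cerevisiae BY4741 community; plasmids pH-mRuby2, pL-mWasabi, pU-eCFP, pM-TagRFP657) was grown 24 h in minimal SM medium with each Selleck FDA-approved drug at 10 µM in 384-well plates. Cells were fixed and imaged by high-content confocal microscopy. For each auxotrophic subpopulation (and the prototroph), a z-score gives the deviation from the DMSO vehicle-control population median.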
In the case of `Clc1ccc2c(N3CCN(CCCN4CCN(c5ccnc6cc(Cl)ccc56)CC4)CC3)ccnc2c1` [Piperaquine phosphate], the “z-score of subpopulation abundance” value was 0.23. In the case of `CC1CCc2cc(F)cc3c(=O)c(C(=O)O)cn1c23` (stereo not given) [Flumequine], the “z-score of subpopulation abundance” value was -1. In the case of `NC[C@@H]1O[C@H](O[C@H]2[C@@H](O)[C@H](O[C@@H]3[C@@H](O)[C@H](N)C[C@H](N)[C@H]3O[C@H]3O[C@H](CN)[C@@H](O)[C@H](O)[C@H]3N)O[C@@H]2CO)[C@H](N)[C@@H](O)[C@@H]1O` [Neomycin sulfate], the “z-score of subpopulation abundance” value was 0.56. In the case of `Cc1cnc(NC(=O)C2=C(O)c3ccccc3S(=O)(=O)N2C)s1` [Meloxicam], the “z-score of subpopulation abundance” value was -0.59. For `CC1(C)S[C@@H]2[C@H](NC(=O)Cc3ccccc3)C(=O)N2[C@H]1C(=O)O.CCN(CC)CCOC(=O)c1ccc(N)cc1` [Penicillin G Procaine], the “z-score of subpopulation abundance” value was 1.75. For `O=C(Nc1ccc(Oc2ccc(Cl)cc2)c(Cl)c1)c1cc(I)cc(I)c1O` [Rafoxanide], the “z-score of subpopulation abundance” value was 1.91. For `CC(C)c1c(C(=O)Nc2ccccc2)c(-c2ccccc2)c(-c2ccc(F)cc2)n1CC[C@@H](O)C[C@@H](O)CC(=O)O` [Atorvastatin], the “z-score of subpopulation abundance” value was 6.46. For `CN1CCC(=C2c3ccccc3CCc3sccc32)CC1` [Pizotifen Malate], the “z-score of subpopulation abundance” value was -0.02. `CN(C)CCC=C1c2ccccc2CCc2ccccc21` [Amitriptyline HCl] was tested, and the “z-score of subpopulation abundance” value was -0.87. For `CC[C@@]1(O)C(=O)OCc2c1cc1n(c2=O)Cc2cc3cc(O)ccc3nc2-1` [Hydroxy Camptothecine], the “z-score of subpopulation abundance” value was 3.18. In the case of `O=C(NCCO[N+](=O)[O-])c1cccnc1` [Nicorandil], the “z-score of subpopulation abundance” value was -0.28. For `CN(C)c1ccc(O)c2c1C[C@H]1C[C@H]3[C@H](N(C)C)C(=O)C(C(N)=O)=C(O)[C@@]3(O)C(=O)C1=C2O` [Minocycline HCl], the “z-score of subpopulation abundance” value was -0.15. For `CO/N=C(\C(=O)N[C@@H]1C(=O)N2C(C(=O)O)=C(CSc3nc(=O)c(O)nn3C)CS[C@H]12)c1csc(N)n1` [Ceftriaxone Sodium Trihydrate], the “z-score of subpopulation abundance” value was -0.32. `CCCc1nn(C)c2c(=O)[nH]c(-c3cc(S(=O)(=O)N4CCN(C)CC4)ccc3OCC)nc12` [Sildenafil] was tested, and the “z-score of subpopulation abundance” value was -2.48. With `CC1=C(CC(=O)O)c2cc(F)ccc2/C1=C\c1ccc([S+](C)[O-])cc1` (stereo not given) [Sulindac] the “z-score of subpopulation abundance” value was 0.69. With `CC(=O)O[C@]1(C(C)=O)CC[C@H]2[C@@H]3C[C@H](C)C4=CC(=O)CC[C@]4(C)[C@H]3CC[C@@]21C` [Medroxyprogesterone acetate] the “z-score of subpopulation abundance” value was 0.12. `CCCCCCCCCC(=O)N[C@@H](Cc1c[nH]c2ccccc12)C(=O)N[C@H](CC(N)=O)C(=O)N[C@@H](CC(=O)O)C(=O)N[C@@H]1C(=O)NCC(=O)N[C@@H](CCCN)C(=O)N[C@@H](CC(=O)O)C(=O)N[C@H](C)C(=O)N[C@@H](CC(=O)O)C(=O)NCC(=O)N[C@H](CO)C(=O)N[C@@H]([C@H](C)CC(=O)O)C(=O)N[C@@H](CC(=O)c2ccccc2N)C(=O)O[C@@H]1C` [Daptomycin] was tested, and the “z-score of subpopulation abundance” value was 1.36. For `CCOC(=O)C1=C[C@@H](OC(CC)CC)[C@H](NC(C)=O)[C@@H](N)C1` [Oseltamivir Phosphate], the “z-score of subpopulation abundance” value was 0.58. `CC1(C)S[C@@H]2[C@H](NC(=O)[C@H](NC(=O)N3CCNC3=O)c3ccccc3)C(=O)N2[C@H]1C(=O)O` [Azlocillin sodium salt] was tested, and the “z-score of subpopulation abundance” value was -0.59. For `CN1[C@@H]2CC[C@H]1C[C@@H](OC(c1ccccc1)c1ccccc1)C2` [Benztropine mesylate], the “z-score of subpopulation abundance” value was -0.75. In the case of `CCCCCNC(=N)N/N=C/c1c[nH]c2ccc(OC)cc12` [Tegaserod Maleate], the “z-score of subpopulation abundance” value was 0.7. For `Fc1ccc([C@@H]2CCNC[C@H]2COc2ccc3c(c2)OCO3)cc1` [Paroxetine mesylate], the “z-score of subpopulation abundance” value was -0.34. With `CCCCNC(=O)NS(=O)(=O)c1ccc(C)cc1` [Tolbutamide] the “z-score of subpopulation abundance” value was -0.84. `Oc1ccc(C2CNCCc3c2cc(O)c(O)c3Cl)cc1` (stereo not given) [Fenoldopam mesylate] was tested, and the “z-score of subpopulation abundance” value was 0.06. For `Cc1cc(-n2c(=O)[nH]c(=O)n(C)c2=O)ccc1Oc1ccc(SC(F)(F)F)cc1` [Toltrazuril], the “z-score of subpopulation abundance” value was 0.2. For `CCOC(=O)C1=C(COCCN)NC(C)=C(C(=O)OC)[C@@H]1c1ccccc1Cl` [Levamlodipine], the “z-score of subpopulation abundance” value was 2.66. `O=C1CN2Cc3c(ccc(Cl)c3Cl)N=C2N1` [Anagrelide HCl] was tested, and the “z-score of subpopulation abundance” value was -0.25. In the case of `C[N+](C)(C)CCOC(=O)CCC(=O)OCC[N+](C)(C)C` [Succinylcholine Chloride Dihydrate], the “z-score of subpopulation abundance” value was -0.95. For `COc1ccc(NS(=O)(=O)c2ccc(N)cc2)nn1` [Sulfamethoxypyridazine], the “z-score of subpopulation abundance” value was -0.64. `COC(=O)C1=C(C)NC(C)=C(C(=O)OC(C)(C)CN(C)CCC(c2ccccc2)c2ccccc2)C1c1cccc([N+](=O)[O-])c1` (stereo not given) [Lercanidipine] was tested, and the “z-score of subpopulation abundance” value was 2.07. `O=C1CN(/N=C/c2ccc([N+](=O)[O-])o2)C(=O)N1` [Nitrofurantoin] was tested, and the “z-score of subpopulation abundance” value was -0.05. `C[N+]1(C)[C@@H]2C[C@@H](OC(=O)C(O)(c3cccs3)c3cccs3)C[C@H]1[C@@H]1O[C@@H]12` [Tiotropium Bromide hydrate] was tested, and the “z-score of subpopulation abundance” value was -0.8. In the case of `C=C[C@H]1CN2CC[C@H]1C[C@@H]2[C@@H](O)c1ccnc2ccc(OC)cc12` [Quinidine sulfate], the “z-score of subpopulation abundance” value was 0.89. For `CC[N+](CC)(CC)CC` [Tetraethylammonium bromide], the “z-score of subpopulation abundance” value was -0.73. In the case of `COC(=O)C1=C(C)NC(C)=C(C(=O)OC2CCCN(Cc3ccccc3)C2)C1c1cccc([N+](=O)[O-])c1` (stereo not given) [Benidipine HCl], the “z-score of subpopulation abundance” value was 0.92. In the case of `CCN(CC)CCNC(=O)c1cc(Cl)c(N)cc1OC` [Metoclopramide], the “z-score of subpopulation abundance” value was -0.88. In the case of `N[C@@H]1CONC1=O` [D-Cycloserine], the “z-score of subpopulation abundance” value was 1.3. In the case of `COC(=O)C1=C(C)NC(C)=C(C(=O)OC(C)C)C1c1cccc2nonc12` (stereo not given) [Isradipine], the “z-score of subpopulation abundance” value was -0.09. For `CCn1cc(C(=O)O)c(=O)c2cc(F)c(N3CCNC(C)C3)c(F)c21` (stereo not given) [Lomefloxacin HCl], the “z-score of subpopulation abundance” value was 0.73. `Cc1onc(-c2ccccc2Cl)c1C(=O)N[C@@H]1C(=O)N2[C@@H]1SC(C)(C)[C@@H]2C(=O)O` [Cloxacillin Sodium] was tested, and the “z-score of subpopulation abundance” value was -0.29.
